Reference: publication PMC12136788
Over roughly 24,000 sequences, “enrichment r” has its median near 0.99; the highest 2% begin near 3.7. For the sample, the highest values were picked, then their nearest neighbours and some sequences at random.

T1: UNK ZnF1-3 (human, UniProt Q9C0B0 31-174)
T1 sequence: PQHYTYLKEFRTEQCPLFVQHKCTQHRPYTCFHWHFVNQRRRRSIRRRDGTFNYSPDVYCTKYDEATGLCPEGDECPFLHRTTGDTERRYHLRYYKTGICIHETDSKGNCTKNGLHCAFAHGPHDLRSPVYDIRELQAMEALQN

B1: chr16:94664741:94664742:+_ENSMUSG00000040785_ENSMUST00000117648|mus_hu|mus_mus_mus_hu_False|8_68 (ssRNA)
RNA: GGGAGUUCUACAGUCCGACGAUCUGGUACUGAUCUUGGUAGCUGAUAUUCAGGAGAAAGGCUGGCCAAAGGUGUGUAUAUGCUGGUGUACUGGGGCAAACCUGGUAACACGUUUAUGUAUGCUGGCCGCUGGGUGAUGAUAUCCAACAGAGGAUUGAGCAUCA
B2: chrX:53596632:53596633:-_ENSG00000086758_ENST00000262854|hu_mus|FALSE|FALSE (ssRNA)
RNA: GGGAGUUCUACAGUCCGACGAUCGGCGUGCUUCUCUGUACUCUCAGCCAUAGCAAGCGCCCGUCCCAGGGCUGCUUUCACUUCAUUCACUAGGGCCACUUGAGCAUCUGUGCCACUCCCCGCAGCAGCCAGACUUGCAAGGAACAACAGAGGAUUGAGCAUCA
B3: chr12:39756943:39756944:-_ENSG00000139116_ENST00000544797|hu_mus|hu_hu_hu_mus_False|18_98 (ssRNA)
RNA: GGGAGUUCUACAGUCCGACGAUCGGUUUGGCUGUUACCCCCGAGGGAAUCCUGCAAGAGUCUUGUCAGCUUAGAGUCUCUGUAAGGGACAUGGGUGGCUCUCUUGCUCUUGUCCCCCAAGGCACUUAUUACAUUCCCAAGAGCCAACAGAGGAUUGAGCAUCA
B4: chr12:96663167:96663168:+_ENSG00000111145_ENST00000228741|hu_mus|FALSE|FALSE (ssRNA)
RNA: GGGAGUUCUACAGUCCGACGAUCUCUGGGUCCACAGGAGAAUCAUGGUAGUUGGAAGAAAAGGAAUCAACAGGCAGACUUACAGUCAUGGGAACAUUUCCAACCAGCGUUUAUAGUUUAAAGGUCGACAGAAGGUCAUCUUGUCAACAGAGGAUUGAGCAUCA
B5: chr7:75932113:75932114:+_ENSG00000106211_ENST00000248553|hu_hu|hu_hu_hu_mus_False|8_48 (ssRNA)
RNA: GGGAGUUCUACAGUCCGACGAUCCUGCGACCACUCAUCGGGCAACCGGGGCACCCCGAAAGCUUGAUCGAAGAGGCGGCUGUGUGCGUACCAGUCGUCCCGGAAUGGUUCCCAGCUCGGGCUCCGCAGCGAGAAGGAGGGCACCAACAGAGGAUUGAGCAUCA
B6: 19974894_19982776_1293_CDS_ENSMUSG00000002428_ENSMUST00000002502|mouse|control|control (ssRNA)
RNA: GGGAGUUCUACAGUCCGACGAUCAAUGUACUGUACAGAAAUUUUUCUUCUCUUAGGGCAGACGCUAGACAGCUGCGACAGAGUACAGCUACUCUUCUCCGGAGUUCCUGAAAUACUGGGUUCUUCACCACACGUGGAUGACUCCAACAGAGGAUUGAGCAUCA

What follows are binders tested against T1, UNK ZnF1-3 (assay: nsRBNS (natural sequence RNA bind-n-seq); RBNS binding buffer (assumed for nsRBNS): 25 mM Tris pH 7.5, 150 mM KCl, 3 mM MgCl2, 0.01% Triton X-100, 500 ug/ml BSA, 20 U/ml SUPERase-In, 4 C; UNK is unkempt and MSI1 is Musashi-1; names of the RNAs are library labels; protein concentration not given here; high values mean tight binding).

| Binder | binding signal [enrichment R] |
| --- | --- |
| B1 | 1.06 |
| B2 | 1.52 |
| B3 | 0.694 |
| B4 | 1.6 |
| B5 | 1.04 |
| B6 | 0.756 |
